# Values joined by “and” are separate entries in the source; they are usually repeats but may differ in a detail not shown here. Equal entries are not always repeated. Inconclusive results are not listed. A call without a number means that no potency is given here. Active and inactive are the calls of the source. Unless noted, the call rests on the fitted dose curve; in most records, active means well fitted curve in the direction sought with a large enough effect; inconclusive means small, poorly fitted or top-dose-only effect, or another doubt; inactive means no such curve, though single readings can be large; an effect the other way counts as inactive or inconclusive.
# Tests used:
# [1] = Cell Viability - Hek293 (AID 427;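 active means compounds whose dose-response curve shows a full or clear partial loss of cell viability, called from curve shape rather than a numeric limit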;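 further: potency means the concentration at half of the fitted maximal effect; cells exposed to compound for 40 hours at 37 °C before reading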); conditions: qHTS
# Outline: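 Luminescent ATP read-out (CellTiter-Glo, 20 min RT) after 40 hr compound exposure at 37 °C in complete medium. Signal normalized to DMSO (basal) and 100 uM tamoxifen (100% inhibition); concentration-response fitted with the standard Hill equation to give AC50.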
# [2] = Cellular Toxicity (caspase-3) Jurkat (AID 655); conditions: Jurkat caspase-3 activation, luminescence; caspase-3 activation: at 92.2 µM (top of the series), DMSO = 0%, tamoxifen = 100%;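 further: cells exposed to compound for 16 h at 37 °C before reading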
# Outline: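 Luminescent caspase-3/7 readout (aminoluciferin substrate cleavage) in human T-cell leukemia Jurkat cells after 16 hr compound exposure. Concentration-response normalized to DMSO and 100 uM tamoxifen; AC50 by standard Hill equation.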
# [3] = Cellular Toxicity (caspase-3) BJ (AID 658);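 further: cells exposed to compound for 16 hours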
# Outline: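 qHTS, BJ fibroblasts, 1000 cells/well; 5 hr preincubation, 16 hr compound, 37 °C; Caspase-Glo 3/7 reagent, 1 hr RT; luminescence. DMSO = 0%, 10 uM staurosporine = 100%. Hill-equation AC50.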
# [4] = MultiTox-Fluor Cytotoxicity Assay - LYMP1-002 - Live Cells (AID 955);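 further: cells exposed to compound for 16 hours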
# Outline: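 In this qHTS viability format, lymphoblastoid cells (LYMP1-002, human) received compound for 16 hr at 37 C. Fluorogenic GF-AFC cleavage by viable cells was detected at 405/510 nm after 1 h at room temperature.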
# [5] = MultiTox-Fluor Cytotoxicity Assay - LYMP1-003 - Dead Cells (AID 961); further: nearly all actives have a fitted effect of over 70% in size
# Outline: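 Human lymphoblastoid LYMP1-003 cells (2500/well) were treated with compounds for 16 hr at 37 C in complete medium. Dead-cell protease release was read by bis-AAF-R110 fluorescence (Ex/Em 485/520). AC50 came from Hill fits, normalized to DMSO and 15 uM tetraoctylammonium bromide.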
# [6] = MultiTox-Fluor Cytotoxicity Assay - LYMP1-003 - Live Cells (AID 962);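 further: cells exposed to compound for 16 hours at 37 °C; cytotoxic hits lower the live-cell protease signal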
# Outline: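 Human lymphoblastoid line LYMP1-003 in complete culture medium, treated 16 hr with titrated compounds. Viable cells quantified via cell-permeant GF-AFC substrate fluorescence; AC50 derived by Hill fitting.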
# [7] = Cell Viability - LYMP1-003 - Assay at 24 hr (AID 963)
# Outline: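 The lymphoblastoid line was treated with titrated compounds for 24 hours, and viable cell number estimated from luciferase-based ATP luminescence.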
# [8] = Cell Viability - LYMP1-003 - Assay at 40 hr (AID 964); further: nearly all actives have a fitted effect of over 60% in size
# Outline: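 Acute toxicity is scored as a concentration-dependent loss of intracellular ATP in LYMP1-003 cells (2500/well, complete medium) after 40 hr at 37 C, measured by CellTiter-Glo luminescence; AC50 values derive from standard Hill modelling.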
# [9] = Cell Viability - LYMP2-003 (AID 965);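 further: cells exposed to compounds for 24 h before reading; nearly all actives have a fitted effect of over 50% in size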; further: potency means the concentration at half of the fitted maximal effect
# Outline: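 CellTiter-Glo luminescence (cellular ATP) after 24 h compound exposure at 37 C in complete medium; 2500 cells/well, 5 h settling beforehand. Concentration-response fitted to standard Hill equation for AC50. Tetraoctylammonium bromide served as positive control.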
# [10] = Cell Viability - LYMP2-017 (AID 972);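 further: cells exposed to compound for 24 hours at 37 °C; nearly all actives have a fitted effect of over 55% in size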; further: potency means the concentration at half of the fitted maximal effect
# Outline: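 In this qHTS format, lymphoblastoid cells in complete medium receive test compound for a day at 37 C before ATP content is quantified by luciferase luminescence. Reported AC50 figures come from standard Hill-equation curve fitting.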
# [11] = Cell Viability - LYMP2-007 (AID 979);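 further: cells exposed to compound for 24 h before reading; nearly all actives have a fitted effect of over 60% in size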; further: potency means the concentration at half of the fitted maximal effect
# Outline: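 Measured via luciferase-based ATP quantitation: lymphoblastoid cells, 24 hr compound exposure at 37 C, AC50 from Hill fits.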
# [12] = Cell Viability - LYMP2-008 (AID 980); further: nearly all actives have a fitted effect of over 60% in size; further: potency means the concentration at half of the fitted maximal effect
# Outline: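 Measured: ATP-dependent luminescence, proportional to viable cell number, in human lymphoblastoid cells treated 24 hr with compound in complete culture medium. Values are AC50s from Hill-equation modelling of qHTS titrations.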
# [13] = Cell Viability - LYMP1-002 - Assay at 40 hr (AID 994); further: nearly all actives have a fitted effect of over 60% in size
# Outline: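 Concentration-dependent ATP loss after 40 hr treatment at 37 C defined toxicity; AC50 values were obtained by fitting the standard Hill equation.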
# [14] = qHTS assay for small molecule agonists of retinoid X receptor alpha signaling (AID 588544; calls by dose curve); conditions: HEK293T RXRa-UAS-bla, beta-lactamase reporter, 18 h; 530 nm emission
# [15] = target: Retinoic acid receptor RXR-alpha (Homo sapiens) (UniProt P19793); assay: as above
# Chain of Retinoic acid receptor RXR-alpha (Homo sapiens) (P19793 whole entry, looked up): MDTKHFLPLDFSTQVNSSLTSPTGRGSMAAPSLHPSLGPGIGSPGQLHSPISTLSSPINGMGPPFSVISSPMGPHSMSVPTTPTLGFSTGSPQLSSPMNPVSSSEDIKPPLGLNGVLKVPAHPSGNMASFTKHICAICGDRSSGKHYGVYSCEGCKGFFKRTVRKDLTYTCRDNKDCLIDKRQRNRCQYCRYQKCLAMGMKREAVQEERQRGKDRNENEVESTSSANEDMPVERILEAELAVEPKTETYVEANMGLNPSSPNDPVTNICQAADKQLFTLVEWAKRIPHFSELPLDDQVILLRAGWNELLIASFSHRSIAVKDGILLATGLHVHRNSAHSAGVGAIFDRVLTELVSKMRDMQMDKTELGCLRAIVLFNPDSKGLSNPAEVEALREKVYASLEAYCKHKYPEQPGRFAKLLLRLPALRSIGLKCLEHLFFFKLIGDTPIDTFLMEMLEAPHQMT
SMILES,Potency [1],caspase-3 activation [2],outcome [3],outcome [4],Potency [5],outcome [6],outcome [7],Potency [8],Potency [9],Potency [10],Potency [11],Potency [12],Potency [13],max response [14],outcome [15]
O=C(Cl)OCc1ccccc1,> 92 µM (inactive),0.751% (inactive),inactive,inactive,inactive,inactive,inactive,inactive,inactive,inactive,inactive,inactive,inactive,-1.31%,inactive
CCOP(=O)(OCC)OCC,> 92 µM (inactive),-0.738% (inactive),inactive,inactive,inactive,inactive,inactive,inactive,inactive,inactive,inactive,inactive,inactive,-8.04% and -7.35%,inactive
Oc1ccc(Cl)c(Cl)c1Cl,> 92 µM (inactive),0.688% (inactive),inactive,inactive,inactive,inactive,inactive,inactive,inactive,inactive,inactive,inactive,inactive,-5.29%,inactive
S=C1NCCN1,> 92 µM (inactive),0.9% (inactive),inactive,inactive,inactive,inactive,inactive,inactive,inactive,inactive,inactive,inactive,inactive,-9.74% and -4.86%,inactive
CSSC,> 92 µM (inactive),-0.115% (inactive),inactive,inactive,inactive,inactive,inactive,inactive,inactive,inactive,inactive,inactive,inactive,1.16%,inactive
O=c1ccc(=O)[nH][nH]1,> 92 µM (inactive),1.49% (inactive),inactive,inactive,inactive,inactive,inactive,inactive,inactive,inactive,inactive,inactive,inactive,-8.67% and -14.6%,inactive
CN(C)C(=O)Cl,> 92 µM (inactive),-1.4% (inactive),inactive,inactive,inactive,inactive,inactive,inactive,inactive,inactive,inactive,inactive,inactive,-5.01%,inactive
C=CC#N,> 92 µM (inactive),-0.0463% (inactive),inactive,inactive,inactive,inactive,inactive,inactive,inactive,inactive,inactive,inactive,inactive,6.79%,inactive
BrCC(Br)C1CCC(Br)C(Br)C1 (stereo not drawn),> 92 µM (inactive),3.33% (inactive),inactive,inactive,inactive,inactive,inactive,inactive,inactive,inactive,inactive,inactive,inactive,6.74%,inactive
N#C/C(N)=C(/N)C#N,> 92 µM (inactive),1.12% (inactive),inactive,inactive,inactive,inactive,inactive,inactive,inactive,inactive,inactive,inactive,inactive,-4.63%,inactive
OC[P+](CO)(CO)CO,> 92 µM (inactive),16.2% (inactive),inactive,inactive,inactive,inactive,inactive,inactive,25.1 µM (active),12.6 µM (active),15.8 µM (active),39.8 µM (active),inactive,–,–
CCOC(=O)C1OC1(C)c1ccccc1 (stereo not drawn),> 92 µM (inactive),-2.16% (inactive),inactive,inactive,inactive,inactive,inactive,inactive,inactive,inactive,inactive,inactive,inactive,-8.71%,inactive
COc1c(C(C)(C)C)cc([N+](=O)[O-])c(C)c1[N+](=O)[O-],> 92 µM (inactive),-1.52% (inactive),inactive,inactive,inactive,inactive,inactive,inactive,inactive,inactive,inactive,inactive,inactive,-3.49%,inactive
